PostGolgi yeast: growth inhibition of a yeast mutant, post-Golgi transport screen; inhibition, % at 10 µM; AID 739; hit rate 0.9% among 98,000; post-Golgi transport phenotypic cell assay;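 note: yeast cells grown in 1536-well plates; yeast grown about 18 h at 30C before absorbance read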
PostGolgi ctrl: yeast control strain growth, post-Golgi counter-screen. efflux-deficient yeast background strain, growth absorbance A615, 16 h. inhibition, % at 10 µM. hit rate 5% among 98,000
CYP2C19 inhib: human CYP2C19 inhibition. AID 778. inhibition, % at 5 µM. hit rate 21% among 96,000. CYP2C19 Supersomes, luciferin-H EGE luminescence, 30 min;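 active = CYP2C19 inhibition above a set limit at 5 µM in the primary screen, cut at about 50% in these data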;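 note: plate controls were negative control wells for no effect and 2.5 mM tranylcypromine positive control for full effect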
CYP2C9 inhib: blocks human cytochrome P450 2C9 | P11712 | CYP2C9 Supersomes, luciferin-H conversion, luminescence | inhibition, % at 5 µM | hit rate 20% among 96,000 | AID 777;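 active = blocking of liver enzyme CYP2C9 beyond about 50% at 5 µM, limit read from the data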
Target sequence (P11712 whole entry, looked up): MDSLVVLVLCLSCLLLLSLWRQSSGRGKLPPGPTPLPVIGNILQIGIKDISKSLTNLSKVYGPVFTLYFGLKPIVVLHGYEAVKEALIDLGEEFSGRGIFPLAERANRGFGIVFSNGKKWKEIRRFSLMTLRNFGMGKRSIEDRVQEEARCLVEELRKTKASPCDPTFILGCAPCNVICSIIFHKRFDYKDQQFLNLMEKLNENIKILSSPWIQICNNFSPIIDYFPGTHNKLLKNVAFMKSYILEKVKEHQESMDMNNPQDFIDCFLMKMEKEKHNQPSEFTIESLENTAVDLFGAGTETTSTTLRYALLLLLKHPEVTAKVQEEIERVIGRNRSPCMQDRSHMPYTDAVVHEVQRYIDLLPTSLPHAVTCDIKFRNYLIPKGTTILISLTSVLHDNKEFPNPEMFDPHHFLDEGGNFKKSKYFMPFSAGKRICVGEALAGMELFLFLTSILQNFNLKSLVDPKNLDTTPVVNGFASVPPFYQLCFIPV
CYP2C9 act: increases human cytochrome P450 2C9 activity; AID 1024; hit rate 1.4% among 96,000; activation factor at 5 µM; P11712; recombinant CYP2C9, luciferin-H conversion, luminescence; stronger effect = higher value; factor 1 = untreated enzyme, 0 = blocked;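 active = activation factor of 2 or more for CYP2C9 at a 5 µM dose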;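 note: 0 = sulfaphenazole-blocked wells and 1 = vehicle-only wells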
CYP2C19 act: cytochrome P450 2C19 (human) activation; P33261; AID 1025; activation factor at 5 µM; recombinant CYP2C19, luciferin-H EGE luminescence; stronger effect = higher value; 0 = fully inhibited enzyme, 1 = untreated enzyme; 96,000 tested, under 10 active;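 active = activation factor of at least 2 at 5 µM in the primary screen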;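 note: 0 = wells with 2.5 mM tranylcypromine and 1 = vehicle-only wells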
Starred values were filed as active, the others as inactive; . = no result given. An excerpt weighted towards active compounds, which were near 32% of everything screened. Cut-off read from the data, not from the text of the source, unless noted: active = inhibition above about 30%; inactive = the rest.

SMILES	PostGolgi yeast	PostGolgi ctrl	CYP2C19 inhib	CYP2C9 inhib	CYP2C9 act	CYP2C19 act
O=C(CS(=O)(=O)c1c[nH]c2ccccc12)N1CCCc2ccccc21	3	3	94*	-81	1.8	0.1
O=C(CSCC(=O)c1ccccc1)Nc1ccccc1Cl	-4	4	68*	1	1	0.3
CC1CCCC(C(=O)OCc2ccccc2)N1 (configuration not stated)	3	2	.	.	.	.
O=C(COC(=O)C1COc2ccccc2O1)NC(=O)Nc1ccc2c(c1)OCCO2 (configuration not stated)	16	15	30	67*	0.3	0.7
COc1ccc(Cl)cc1NC(=O)N1CCN(CCc2ccccc2)CC1	13	17	73*	-130	2.3*	0.3
COc1ccc(CCNC(=O)NC2CCCCC2)cc1OC	-9	9	82*	1	1	0.2
Cc1ccccc1NC(=O)CSc1nc2cc3c(cc2cc1C)CCC3	7	13	8	52*	0.5	0.9
COc1ccc(CC(=O)Nc2ccc3c(c2)OCO3)cc1S(=O)(=O)N1CCOCC1	6	2	-4	-5	1	1
O=C(CSc1nc2ccccc2o1)Nc1nc2ccccc2s1	-4	-6	10	12	0.9	0.9
CCCc1nnc(NC(=O)CCC(=O)N2CCN(c3ccccn3)CC2)s1	4	5	-2	13	0.9	1
Cc1sc2ncnc(N3CCN(CCOc4ccc(Cl)cc4)CC3)c2c1C	-5	35*	97*	99*	0	0
COc1ccc(S(=O)(=O)N2CCN(C(=O)NCc3ccccc3)CC2)cc1	-9	9	-3	-6	1.1	1
Cc1ccc(CNC(=O)CS(=O)Cc2nc(-c3cccs3)oc2C)cc1 (configuration not stated)	-4	11	20	-22	1.2	0.8
Cc1cccc(NC(=O)c2cc3c(n(-c4ccccc4)c2=O)CCCC3=O)n1	0	4	19	50*	0.5	0.8
COc1ccc2nc(NC(=O)Cc3cccs3)sc2c1	7	-2	33	49	0.5	0.7
CCOC(=O)Nc1ccc(=O)n(Cc2c(Cl)cccc2Cl)c1	6	18	23	53*	0.5	0.8
CC1(C)CC(=O)c2sc(NC(=O)c3ccco3)nc2C1	4	6	11	29	0.7	0.9
Cc1ccc(CCNC(=O)CCNS(=O)(=O)c2ccc3c(c2)oc(=O)n3C)cc1	7	1	58*	0	1	0.4
COc1ccccc1N1CCN(CCCOc2ccc(F)cc2)CC1	14	-9	18	-30	1.3	0.8
COc1ccc(CN2C(=O)c3cccnc3C2Nc2cc(Cl)ccc2OC)cc1 (configuration not stated)	8	10	63*	48	0.5	0.4
Cc1cccc(CS(=O)(=O)c2nnc([C@H](Cc3ccccc3)NC(=O)OC(C)(C)C)o2)c1	27	30	36	56*	0.4	0.6
O=C(Nc1cccnc1)Nc1ccc(Br)cc1Cl	-10	35*	23	29	0.7	0.8
Cc1cccc(-c2nsc(SCC(=O)Nc3nccs3)n2)c1	-4	-1	36	48	0.5	0.6
COc1ccccc1NC(=O)CN(Cc1ccco1)C(=O)c1ccc(-n2nc(C)cc2C)cc1	2	8	11	94*	0.1	0.9
COC(=O)c1ccc(/C(O)=C(\C#N)c2nc3ccccc3s2)cc1	8	0	3	58*	0.4	1
SMILES	PostGolgi yeast	PostGolgi ctrl	CYP2C19 inhib	CYP2C9 inhib	CYP2C9 act	CYP2C19 act
Cc1cccc(OCC(=O)OCC(=O)c2c(N)n(C)c(=O)n(C)c2=O)c1C	6	3	-6	-7	1.1	1.1
O=C(CCCN1C(=O)c2ccccc2C1=O)NCc1cccnc1	4	0	-3	-39	1.4	1
CCn1c(Cn2nnc(-c3ccccc3)n2)nnc1SCC(=O)Nc1ccc(C(C)=O)cc1	-16	-2	26	40	0.6	0.7
CC(=O)N1CN(Cc2ccccn2)Cc2c1sc1c2CCCC1	2	36*	27	14	0.9	0.7
CCc1nc(N2CCN(C(=O)c3ccco3)CC2)c2oc3ccccc3c2n1	16	9	95*	92*	0.1	0.1
O=C(N1CCN(Cc2ccc3c(c2)OCO3)CC1)C12CC3CC(CC(C3)C1)C2	.	.	66*	50*	0.5	0.3
Cc1ccccc1NC1=C(Cl)C(=O)OC1OC(=O)c1ccco1 (configuration not stated)	-7	1	28	48	0.5	0.7
O=C(CN1CCC(C(O)(c2ccccc2)c2ccccc2)CC1)Nc1cc(Cl)ccc1Cl	8	37*	17	65*	0.4	0.8
O=C(O)c1ccc(-c2ccc(O)c(F)c2)cc1	1	-3	-16	-5	1	1.2
O=c1c2c3c(sc2n2cnnc2n1C1CCCCC1)CCC3	.	.	13	14	0.9	0.9
O=C(NCc1ccccc1)C1CCCN1S(=O)(=O)c1cccc2cccnc12 (configuration not stated)	-6	4	30	-80	1.8	0.7
CC(Oc1ccc(Cl)cc1Cl)C(=O)Nc1ccncc1 (configuration not stated)	58*	44*	100*	98*	0	0
CN1CCN(CCCNC(=O)c2cn(C)c3ccc(S(=O)(=O)N(C)C)cc3c2=O)CC1	-5	-3	1	4	1	1
COC(=O)C(C)n1cnc2c(nnn2-c2ccc(OC)cc2)c1=O (configuration not stated)	0	9	1	11	0.9	1
CC#CCN(CC#CC)S(=O)(=O)c1ccc(-n2cnnn2)c(OC)c1	22	4	84*	13	0.9	0.2
O=C(CCC1CCCCC1)Nc1cccnc1	1	7	27	2	1	0.7
COc1ccc(N(CC(=O)N2CCCC(C)C2)S(=O)(=O)c2c(C)nn(C)c2C)cc1 (configuration not stated)	-2	-7	53*	37	0.6	0.5
CC1=Nn2c(nc(-c3ccccc3)c2-c2ccccc2)N(CC(N)=O)C(=O)C1	-14	2	-14	-12	1.1	1.1
CCOC(=O)Cc1cnc(NC(=O)c2ccccc2)s1	-1	-5	94*	84*	0.2	0.1
